Results on 57 compounds are retold here after PubChem BioAssay AID504558 (Broad Institute, 2011).

The structures appear in SMILES notation. The whole screen tested about 350,000 compounds, of which about 2,400 (0.69%) were called active. No stated cut-off is given here; in the data, active means inhibition above about 41%; inconclusive means no clear call, values can overlap the other calls; inactive means below that. For the sample, actives were picked, then their nearest neighbours and some compounds at random.

This experiment is described as follows: blockers of LMP1-induced NF-kB reporter signal – cell-based, luminescence, single point, primary screen (AID 504558).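 Further: 0% = neutral control wells and 100% = reference inhibitor control.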 The conditions noted are these: LMP1-induced NF-kappaB luciferase reporter cells, at 12.5 µM, stronger effect = higher value.
For the compound `COc1ccc(C(=O)Nc2cccc(/C=C(/CCC(=O)O)c3nc4ccccc4s3)c2)cc1`, the inhibition is -6.71% (inactive).
Consider `O=C(COC(=O)/C=C/c1ccc(Cl)cc1)NC1CCS(=O)(=O)C1` (configuration not stated), for which the inhibition is -1.97% (inactive).
For `C/C(=N\Nc1nncc2ccccc12)c1ccc(Cl)c([N+](=O)[O-])c1` the value was -18.4% (inactive); for `Cc1ccccc1-c1ccc2c(c1)O[C@@H](CN(C)Cc1ccc(C(=O)O)cc1)[C@@H](C)CN([C@H](C)CO)S2(=O)=O`, 1.79% (inactive).
Under `COc1ccc(C(=O)Nc2ccccc2C(=O)N/N=C/c2ccc(O)c(OC)c2)cc1` stands 66.5% (active); under `CCN(CC)c1ccc(NC(=O)c2ccc(Cl)nc2)cc1`, 2.91% (inactive).
Regarding `Nc1nc(SCc2ccc([N+](=O)[O-])cc2)c2ncn(C3OC(CO)C(O)C3O)c2n1` (configuration not stated), the inhibition is -5.79% (inactive).
Under `CCn1c(SCC(=O)N2CCCC2=O)nc2ccccc21` stands 6.54% (inactive); under `COC(=O)[C@H]1C[C@H](OC(=O)NCc2ccccc2)[C@@]2(O)CN(S(=O)(=O)c3ccc(C)cc3)CC2[C@H]1C(=O)OC` (some centres not stated), -13.5% (inactive); under `COc1ccc(OC)c(NC(=O)C2CCCN2S(=O)(=O)c2ccc3c(c2)CC(C)N3C(C)=O)c1` (configuration not stated), 1.47% (inactive).
For `C#Cc1cc(N2CCN(C(=O)c3ccoc3)CC2)n2nc(-c3cccc(Cl)c3)cc2n1` the value was 53.9% (active); for `COc1ccc(NC(=O)N(C)C[C@H]2Oc3ncc(C#C[C@@H](C)O)cc3C(=O)N([C@H](C)CO)C[C@H]2C)cc1`, 3.12% (inactive).
Take `O=C(c1ccccc1)N1CCN(C(=O)c2cc3nc(-c4ccccc4)cc(C(F)(F)F)n3n2)CC1`: the inhibition was 6.54% (inactive).
In the case of `Cc1ccc(C(=O)NC(=S)Nc2ccc(N3CCOCC3)cc2)cc1`, the inhibition was 1.51% (inactive).
Under `CCN(CC)C(=O)C1=C(C)N(Cc2ccc(OC)cc2)C(=O)C(CC(=O)NCc2ccco2)C1` (configuration not stated) stands -5.75% (inactive).
In the case of `CC1=C(C(=O)N(C)C)CC(CC(=O)NCCN2CCOCC2)C(=O)N1Cc1ccccc1` (configuration not stated), the inhibition was -6.42% (inactive).
Regarding `COc1ccc(S(=O)(=O)N2CCN(C(=S)NCC3CCCO3)CC2)cc1OC` (configuration not stated), the inhibition is 74.2% (active).
Under `COc1cccc(-c2nnc(NC(=O)c3ccc(S(=O)(=O)N(CC(C)C)CC(C)C)cc3)o2)c1` stands 44.9% (active); under `O=c1[nH]c2ccccc2n1C1CCN(CCOc2ccccc2)CC1`, 5.46% (inactive); under `Cn1ncc([N+](=O)[O-])c1C(=O)Nc1cc(Cl)ccc1Cl`, 1.05% (inactive).
In the case of `CC1CN(C(=O)c2cccc(NS(=O)(=O)c3ccc(Br)cc3)c2)CC(C)O1` (configuration not stated), the inhibition was 0.834% (inactive).
Consider `Cc1ccc2nc(-c3ccc(Br)cc3)cn2c1`, for which the inhibition was 63.8% (active).
For `CC(=O)Nc1c(-c2ccc(C)cc2)nc2ccc(Cl)cn12` the value was 6.02% (inactive); for `CC(=O)c1ccccc1NC(=O)COC(=O)C1COc2ccccc2O1` (configuration not stated), -0.0295% (inactive); for `Cc1ccc(-c2nnn(CC(=O)N(CCO)C(C(=O)NC(C)(C)C)c3ccncc3)n2)cc1` (configuration not stated), -24.9% (inactive).
For `CC(C)CCC(=O)Nc1cc(S(=O)(=O)N2CCOCC2)ccc1N1CCCC1` the value was 0.721% (inactive).
Take `O=C(O)CC(SCC(=O)Nc1ccc(Br)cc1)C(=O)O` (configuration not stated): the inhibition was -3.51% (inactive).
Under `O[C@@H]1C[C@H](c2ccccc2)N(Cc2cccs2)C[C@H]1n1cc(C2CC2)nn1` stands -8.56% (inactive); under `CC1c2nc3ccccc3n2C(CC(=O)NCCCN2CCOCC2)C(=O)N1Cc1ccccc1` (configuration not stated), 0.985% (inactive); under `CC(OC(=O)c1ccc(NC(=O)CC#N)cc1)C(=O)Nc1ccc(S(=O)(=O)N2CCCC2)cc1` (configuration not stated), -2.22% (inactive).
As for `CC1CCN(C(=O)CSc2nnc(-c3ccco3)n2N)CC1`, the inhibition is -6.21% (inactive).
On to `Cc1ccc(-c2cn3cc(C)ccc3n2)cc1`, for which the inhibition is 82% (active).
`COc1ccc(C(=O)OCC(=O)c2cc(C)n(CC3CCCO3)c2C)cc1[N+](=O)[O-]` (configuration not stated): the inhibition was 12.7% (inactive).
For `CSCCC(NC(=O)c1ccco1)C(=O)OCC(=O)Nc1ncc(Cl)c(C)c1Cl` (configuration not stated) the value was 59.5% (active); for `O=C(OCc1cn([C@@H]2C[C@H](c3ccc(Cl)cc3)N(Cc3cccs3)C[C@H]2O)nn1)c1ccccc1`, 3.08% (inactive).
Take `COc1cc(CNC2CCCC2)c(Br)cc1OCc1ccccc1`: the inhibition is -15.5% (inactive).
For `Nc1ccc(S(=O)(=O)NC(=O)c2ccccc2)cc1` the value was 5.43% (inactive); for `CC(=NNC(=S)N1CCCCCC1)c1ccccn1`, 91.7% (active).
Consider `C[C@@H]1CCCCO[C@H](CN(C)Cc2ccccc2)[C@@H](C)CN([C@H](C)CO)C(=O)c2cc(NS(=O)(=O)c3ccc(Cl)cc3)ccc2O1`, for which the inhibition is -0.347% (inactive).
As to `CC1C(=O)N(Cc2cn(CC3CCCCC3)nn2)CCS(=O)(=O)N1Cc1ccc(-c2cccc(N(C)C)c2)cc1` (configuration not stated), the inhibition is 6.34% (inactive).
For `O=C(NCc1nnnn1-c1ccc(Cl)cc1)c1ccc2c(c1)OCO2` the value was -8.64% (inactive); for `Cc1cc(=O)[nH]c(=S)[nH]1`, 80.5% (active); for `COc1cccc(NC(=O)N(C)C[C@@H]2Oc3ncc(Br)cc3C(=O)N([C@@H](C)CO)C[C@H]2C)c1`, 1.17% (inactive).
Under `C(=N\Nc1ccc2ccccc2n1)/c1ccc2c(c1)OCO2` stands 43.9% (active).
As to `COc1ccc(NC2CCCN(C(=O)c3ccccc3-c3ncc[nH]3)C2)cc1` (configuration not stated), the inhibition was 1.54% (inactive).
As to `CC(OC(=O)c1ccc(Cl)cc1O)C(=O)NCCC1=CCCCC1` (configuration not stated), the inhibition is -1.59% (inactive).
`COc1ccc(C(C)=O)cc1CSc1nc2nc(C)cc(C)n2n1`: the inhibition was 6.79% (inactive).
For `O=C(COc1ccc(S(=O)(=O)Nc2cccc(C(F)(F)F)c2)cc1)N1CCOCC1` the value was 5.55% (inactive); for `OC(COc1ccccc1)CN1CCN(c2cccc(Cl)c2)CC1` (configuration not stated), 46.9% (active); for `C[C@H](CO)N1C[C@H](C)[C@H](CN(C)C(=O)Nc2ccc3c(c2)OCO3)Oc2ncc(Br)cc2C1=O`, -7.49% (inactive).
For `O=C(N/N=C/c1ccccn1)c1cccc(NC(=O)c2ccc(Cl)cc2)c1` the value was -0.655% (inactive); for `C[C@@H]1CN([C@@H](C)CO)S(=O)(=O)c2ccc(C#Cc3cccc(F)c3)cc2O[C@H]1CN(C)S(=O)(=O)c1cn(C)cn1`, 5.98% (inactive).
`COc1cc(SC)ccc1C(=O)Nc1nc(C)cs1`: the inhibition is 77% (active).
For `COc1cccc(NC(=O)CN(C)C(=O)c2cc(Cl)nc3ccccc23)c1` the value was -0.28% (inactive).
With `C[C@@H]1CN([C@@H](C)CO)C(=O)CCCn2nncc2CO[C@@H]1CN(C)S(=O)(=O)c1ccc(-c2ccccc2)cc1`, the inhibition is -1.13% (inactive).
Consider `C[C@H]1CN([C@@H](C)CO)C(=O)c2cc(Br)cnc2O[C@H]1CN(C)S(=O)(=O)c1cccs1`, for which the inhibition is -1.05% (inactive).
For `O=C(O)c1cc([N+](=O)[O-])c(Nc2cccc3ccccc23)c([N+](=O)[O-])c1` the value was 1% (inactive).
